High-throughput results as filed in PubChem BioAssay.
HIF-2a block – HIF-2a inhibition. inhibition, % at 18.8 µM. 360,000 tested, 0.72% active. 786-0 RCC cells HIF-2a reporter, luciferase luminescence, overnight;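 active means inhibition of the luminescence signal of 40% or more relative to plate controls, in a single-dose primary screen at 18.75 µM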
Peg3 prom inh – reduces Peg3 promoter-driven luciferase expression in HeLa. HeLa PEG-Prom luciferase reporter, luminescence, overnight. inhibition, % at 20 µM. 360,000 tested, 1.7% active;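 active means inhibition of at least 50% at 20 µM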
Mdm2 MdmX PPI – disrupts the human Mdm2-MdmX interaction; inhibition, % at 8 µM; O15151+Q00987; 330,000 tested, 3% active; SaOS-2 split-luciferase Mdm2/MdmX complementation, luminescence;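 active means inhibition of at least 50% at 8 µM in the primary screen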
ABHD5 PLIN5 PPI – blocks binding of human ABHD5 to perilipin-5. Q00G26+Q8WTS1. Split G. princeps luciferase complementation, luminescence, 4 h. inhibition, % at 4 µM. 360,000 tested, 0.78% active. AID 602281;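 active means inhibition above the mean inhibition across every tested compound plus 3 SD, cut at about 22% in these data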
CF NFkB inh – inhibitors of cystic fibrosis induced NF-kB | AID 588850 | inhibition, % at 5 µM | 360,000 tested, 0.86% active | KKLEB NF-kB-GFP reporter, PAF-induced, GFP fluorescence overnight;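 active means at least 50% inhibition at 5 µM, scaled per plate between neutral and stimulator controls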;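 further: PAF is a Pseudomonas aeruginosa culture filtrate used as stimulus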
KKLEB tox – CF airway cell cytotoxicity counter-screen. 360,000 tested, 0.36% active. AID 602141. activity change (cytotoxicity), % at 5 µM. KKLEB CF airway cells viability, ATPlite luminescence, overnight; stronger effect = lower value; cells stimulated with P. aeruginosa culture filtrate;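 active means corrected activity change at or below -50% at 5 µM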
Mdm2 MdmX conf-1 – confirmation of human Mdm2/MdmX interaction inhibitors; shares compounds with Mdm2 MdmX PPI; Mdm2-MdmX binding, luminescent assay; inhibition, % at 8 µM; 10,000 tested, 55% active
FLuc counter – full-length luciferase inhibition in Mdm2/MdmX counter-screen; SaOS-2 full-length luciferase counterscreen, luminescence; shares compounds with Mdm2 MdmX PPI; 6,200 tested, 77% active; inhibition, % at 8 µM;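 active means mean inhibition at 8 µM reaching about 37%, which flags the compound as non-specific, limit read from the data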;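 further: p53-null SaOS-2 cells with luciferase driven by a doxycycline-inducible promoter; compound on cells about two nights before reading with doxycycline added after day one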
CF NFkB conf – CF NF-kB inhibition confirmation, single concentration; KKLEB CF airway cells, PAF-induced NF-kB-GFP fluorescence, overnight; shares compounds with CF NFkB inh; inhibition, % at 5 µM; AID 602472; 1,300 tested, 64% active;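 further: stimulus PAF is a Pseudomonas aeruginosa filtrate and not platelet activating factor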
ABHD5 PLIN5 conf – ABHD5-PLIN5 interaction inhibition, confirmed. AID 651612. 2,200 tested, 67% active. shares compounds with ABHD5 PLIN5 PPI. biochemical ABHD5-PLIN5 interaction, luminescence. inhibition, % at 4 µM; in the data active means inhibition above about 23%
HNF4 split-luc – HNF4 split-luciferase signal hit, counter-screen; shares compounds with ABHD5 PLIN5 PPI; inhibition, % at 4 µM; HNF4 dimerization, luminescence, biochemical; AID 651674; 2,200 tested, 77% active;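 active means mean inhibition across replicate wells exceeding the computed hit threshold, cut at about 13% in these data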;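 further: light from luciferase halves that rejoin when HNF4 fusion proteins dimerize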
Mdm2 MdmX conf-2 – Mdm2/MdmX (human) interaction inhibition, confirmed; shares compounds with HIF-2a block; SaOS-2 split-luciferase Mdm2/MdmX complementation, luminescence; inhibition, % at 8 µM; 740 tested, 99% active;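 active means mean inhibition of the luminescence signal across two replicates at or above 26 percent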
HIF-2a conf – confirmation of HIF-2a inhibitors; shares compounds with HIF-2a block; 786-0 RCC cells, HIF-2a luciferase reporter luminescence, overnight; inhibition, % at 18.8 µM; 1,800 tested, 56% active; AID 651580;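 active means mean inhibition across four replicates of at least 40 percent at the single tested concentration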
HIF-1a cs – counter-screen for HIF-2a inhibitors: HIF-1a inhibition in MiaPaCa-2 cells | AID 651589 | shares compounds with HIF-2a block | inhibition, % at 18.8 µM | MiaPaCa-2 HIF-1a luciferase reporter, desferoxamine, overnight | 1,800 tested, 72% active;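 active means mean inhibition of the reporter signal across four replicates at the single tested dose of 50% or more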
Numbers stand for hits; 0 = inactive; - = not tested or not shown; ! = a repeat was not active. Hits are enriched below; roughly 4.6% of the tested compounds scored in any of these assays. Unless noted, no stated cut-off is given here; in the data, active means inhibition above about 40%; inactive means the rest.

SMILES	HIF-2a block	Peg3 prom inh	Mdm2 MdmX PPI	ABHD5 PLIN5 PPI	CF NFkB inh	KKLEB tox	Mdm2 MdmX conf-1	FLuc counter	Mdm2 MdmX conf-2	HIF-2a conf	HIF-1a cs	others
CC1=CC(C)(C)N2C(=O)C3(C(C#N)=C(N)Oc4cc(C)oc(=O)c43)c3cc(C)cc1c32 (stereo not drawn)	0	0	0	0	0	0	-	-	-	-	-
CCN(CC)S(=O)(=O)c1cc([N+](=O)[O-])ccc1NNC(=O)Nc1ccc(Cl)c(Cl)c1	0	0	91	0	0	0	93	52	94	-	-
Cc1nc2ccccn2c1C(=O)/C=C/c1cccc([N+](=O)[O-])c1	75.1	102.4	98.7	0	71.4	0	97.5	0	-	0	0	CF NFkB conf=0
Cc1ccccc1NC(=O)COC(=O)c1ccc(S(C)(=O)=O)c([N+](=O)[O-])c1	93	89	55	0	53	0	0	-	-	0	0	CF NFkB conf=0
S=C(Nc1ccccc1)Nc1nc2ccccc2n1CCOc1ccccc1	90.4	0	51.3	0	0	0	0	-	-	0	97.4
Cn1c(=O)[nH]c(=O)c2c1nc([N+](=O)[O-])n2Cc1ccccc1	97	117	96	24	109	-85	79	56	103	-	-	ABHD5 PLIN5 conf=62;HNF4 split-luc=59
O=C(NC1CCN(Cc2ccccc2)CC1)C1CCN(S(=O)(=O)c2ccc(Cl)cc2)CC1	0	0	0	0	0	0	-	-	-	-	-
COc1c(Cl)cc(Cl)cc1/C=C/C(=O)c1ccc(NC(=O)c2cccs2)cc1	87.3	100.3	98.5	0	87.5	-82.1	94.8	58.6	99.5	0	107.1
CC1CCc2c(sc3nc(C(C)(C)C)nc(N4CCN(C(=O)CCl)CC4)c23)C1 (stereo not drawn)	43	56	98	0	97	-92	0	0	-	0	106
COc1ccc(OCc2cccc(C(=O)Nc3cc(C)on3)c2)cc1	66.5	0	0	0	0	0	0	-	-	67.6	0
OCCCNc1cc(-c2ccnc(Nc3cccc(Cl)c3)n2)ccn1	0	103	100	0	86	0	100	50	103	-	-
COc1ccccc1C(C[N+](=O)[O-])c1c(N)n(C)c(=O)n(C)c1=O (stereo not drawn)	73.7	104.3	55.2	39.3	0	0	56.6	48.9	-	55.7	0	ABHD5 PLIN5 conf=32.7;HNF4 split-luc=65.3
C=C(C(=O)c1ccccc1)C(C(=C)C(=O)c1ccccc1)c1ccc(OC)cc1	60.6	104.6	97.7	0	0	0	98.7	50.4	103.2	59.3	103.4
CCOc1ccc(S(=O)(=O)N2CCOCC2)cc1NC(=O)CSCC(=O)Nc1ccc(OC)cc1	0	0	-	0	0	0	-	-	-	-	-
Cc1ccccc1OCc1n(CC(=O)OC2CC(C)CCC2C(C)C)c2ccccc2[n+]1C (stereo not drawn)	94!	102	65	0	83	-83	99	60	102	0	107
